Assay results as given in article PMC4336329 (PLoS ONE, 2015).
In all, about 310,000 compounds went through this assay and about 2,200 (0.71%) showed an effect of 50% or more. Effects have a minus sign here. Many of the other results were omitted from the sample, so strong results are more common in it than they were.

Target: human ether-à-go-go-related gene (hERG) potassium channel (human, UniProt Q12809)
Test: primary screen, population patch clamp on CHO cells stably expressing hERG; higher = less effect of the substance

Sequence of human ether-à-go-go-related gene (hERG) potassium channel (Q12809 whole entry, looked up): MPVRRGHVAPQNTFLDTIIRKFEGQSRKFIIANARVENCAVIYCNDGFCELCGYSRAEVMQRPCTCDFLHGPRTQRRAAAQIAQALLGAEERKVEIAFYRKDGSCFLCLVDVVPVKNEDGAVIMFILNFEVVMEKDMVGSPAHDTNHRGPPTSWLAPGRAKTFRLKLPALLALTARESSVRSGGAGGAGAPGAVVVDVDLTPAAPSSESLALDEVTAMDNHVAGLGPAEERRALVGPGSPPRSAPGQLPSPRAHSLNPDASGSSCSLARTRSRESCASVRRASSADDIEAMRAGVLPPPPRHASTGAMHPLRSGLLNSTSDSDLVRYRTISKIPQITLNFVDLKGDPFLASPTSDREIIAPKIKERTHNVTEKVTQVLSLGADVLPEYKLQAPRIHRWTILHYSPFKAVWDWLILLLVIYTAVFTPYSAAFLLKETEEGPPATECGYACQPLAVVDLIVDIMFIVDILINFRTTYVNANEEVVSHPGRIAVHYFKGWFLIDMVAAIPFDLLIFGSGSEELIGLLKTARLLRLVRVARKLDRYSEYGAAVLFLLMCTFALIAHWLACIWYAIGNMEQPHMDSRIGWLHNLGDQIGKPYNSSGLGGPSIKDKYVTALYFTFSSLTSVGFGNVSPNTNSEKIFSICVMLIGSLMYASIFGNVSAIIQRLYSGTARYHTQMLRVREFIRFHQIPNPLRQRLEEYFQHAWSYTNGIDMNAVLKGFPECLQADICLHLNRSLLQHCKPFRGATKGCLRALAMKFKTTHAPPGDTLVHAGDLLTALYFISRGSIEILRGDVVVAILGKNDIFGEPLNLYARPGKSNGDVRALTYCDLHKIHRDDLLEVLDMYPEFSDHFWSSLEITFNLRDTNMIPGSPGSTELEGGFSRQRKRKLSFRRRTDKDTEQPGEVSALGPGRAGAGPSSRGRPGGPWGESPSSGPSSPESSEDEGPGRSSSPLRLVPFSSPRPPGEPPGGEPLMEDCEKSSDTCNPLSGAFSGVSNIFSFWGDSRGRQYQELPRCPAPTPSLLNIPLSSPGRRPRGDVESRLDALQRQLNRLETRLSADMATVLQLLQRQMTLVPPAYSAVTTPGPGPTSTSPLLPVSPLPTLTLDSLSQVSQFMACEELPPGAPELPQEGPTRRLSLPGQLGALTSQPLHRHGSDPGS

Row | Structure (SMILES) | hERG current change (%, negative = inhibition) at 1uM
1 | COc1cc2c(C(=O)N3CCCc4ccccc43)cn(C)c(=O)c2cc1OC | 7.48%
2 | Cc1cc(C)nc(SCCC(=O)N(C)C)n1 | 11%
3 | Nc1c(Sc2ccccc2)c(=O)[nH]c(=O)n1Cc1ccccc1 | -13.3%
4 | CN(C)c1ccc(NC(=O)CN2CCN(c3ccc(F)cc3)CC2)cc1 | -3.53%
5 | C/C(Cn1nc([N+](=O)[O-])cc1C)=N\NC(=O)COc1ccccc1[N+](=O)[O-] | 7.38%
6 | O=C(N/N=C(/c1ccccc1)c1ccncc1)c1ccc2c(c1)OCO2 | 2.11%
7 | CCOc1ccccc1NC(=O)CSc1nnc(Cc2cccn2C)n1-c1ccc(F)cc1 | -8.2%
8 | CCN(CC)CCNC(C(=O)Nc1cccc(C(C)=O)c1)c1ccccc1.O=C(O)C(=O)O (stereo not drawn) | -51.4%
9 | O=C(COC(=O)c1ccc2ccccc2n1)c1ccc(F)cc1 | -5.55%
10 | COc1ccc(N2CCN(C(=O)c3nc4nc(C)cc(C)n4n3)CC2)cc1 | 7.39%
11 | O=C(NCc1ccco1)C1CCN(S(=O)(=O)c2ccccc2C(F)(F)F)CC1 | 12.6%
12 | N=c1c(S(=O)(=O)c2ccccc2)cc2c(=O)n3ccccc3nc2n1CC1CCCO1 (stereo not drawn) | -17%
13 | COc1ccc2[nH]c(C)c(C(=O)CN3CCN(C/C=C/c4ccccc4)CC3)c2c1 | 5.17%
14 | CC(=O)Nc1ccc(Nc2c3c4c(cccc4n(C)c2=O)C(=O)c2ccccc2-3)cc1 | 10.6%
15 | O=C(c1cccs1)N1CCN(C(=O)N2CCOCC2)CC1 | 15.2%
16 | Cc1ccc(C)c(N/C(N)=N/c2nc(C)cc(C)n2)c1 | -8.3%
17 | N=c1c(C(=O)NCCc2ccccc2)cc2c(=O)n3ccccc3nc2n1Cc1ccco1 | -67.5%
18 | Cc1cccc(OCC(=O)N2CCC3(CC2)CC(=O)c2ccccc2O3)c1 | -6.58%
19 | O=C(CN1CCC(n2nnc3ccccc32)CC1)NCc1cccs1 | -47.3%
20 | O=C(NCCCO)c1ccc2[nH]c3ccccc3c2c1 | 13.4%
21 | N#Cc1c(NC(=O)CSc2nc3ccccc3s2)sc2c1CCCC2 | 9.38%
22 | CCOC(=O)c1c(NC(=O)CN2CCOCC2)sc2c1CC(C)(C)OC2 | 11.7%
23 | Nc1nc(CN2CCN(c3ccccc3F)CC2)nc(Nc2ccc3c(c2)OCCO3)n1 | -38%
24 | CCOc1cc(/C=C2/C(=N)N3C(=NC2=O)SN=C3S(C)(=O)=O)ccc1OS(=O)(=O)c1ccccc1 | 17.3%

Row | Structure (SMILES) | hERG current change (%, negative = inhibition) at 1uM
25 | CCOC(=O)C(C)(C)N(Cc1ccc(Cl)cc1)S(=O)(=O)c1ccc(Cl)c([N+](=O)[O-])c1 | 13.2%
26 | CCN1CCN(c2ccc(S(=O)(=O)N3CCCCC3)cc2NC(=O)c2cc3ccccc3o2)CC1 | 0.811%
27 | O=C(c1ccco1)N1CCN(CCOc2ccccc2)CC1 | 10.3%
28 | Fc1ccc(Cn2nnnc2C(c2cccs2)N2CCN(C3CCCCC3)CC2)cc1 (stereo not drawn) | -51.6%
29 | CCc1ccc(NC(=O)c2noc(C(C)C)c2[N+](=O)[O-])cc1 | 8.97%
30 | Cc1ccc(S(=O)(=O)c2cc3c(=O)n4cccc(C)c4nc3n(Cc3ccncc3)c2=N)cc1 | 9.03%
31 | Cc1cccc(-n2c(SCC(=O)Nc3nonc3C)nnc2-c2ccoc2C)c1 | -81.9%
32 | O=C(Nc1ccccc1N1CCN(C(=O)c2ccccc2)CC1)c1cccc(Cl)c1 | -12.6%
33 | CCN(c1ccccc1)S(=O)(=O)c1ccc2[nH]c(=O)[nH]c2c1 | 8.82%
34 | Cc1cc(OCCCCOc2ccc(S(N)(=O)=O)c(C)c2)ccc1S(N)(=O)=O | 12.7%
35 | O=C(O)C(=O)O.c1ccc(COc2ccc(OCCCN3CCCCC3)cc2)cc1 | -57.7%
36 | CCOC(=O)C1CCN(c2ccc(Cl)nn2)CC1 | 0.0696%
37 | Cc1ccc(Cc2ccc(C(=O)NNC(N)=S)o2)cc1 | 3.74%
38 | Cc1ccc(CN2C(=O)CN=C(c3ccccc3)c3ccccc32)cc1 | 2.73%
39 | O=C(O)C(=O)O.OC(COC(c1ccc(F)cc1)c1ccc(F)cc1)CN1CCCC1 (stereo not drawn) | -62%
40 | COCCOc1ccc(C(F)(F)F)cc1NC(=O)c1ccccc1 | -2.95%
41 | COc1ccc(CCNc2nc(-c3cccnc3)cs2)cc1OC | 23.6%
42 | CCOC(=O)c1c(NC(=O)c2ccc(S(=O)(=O)N3CCOCC3)cc2)sc2c1CC(C)(C)NC2(C)C | 11.9%
43 | Cc1ccc(C(=O)NCCCN2CCN(CCCNC(=O)c3ccc(C)cc3)CC2)cc1 | -36.5%
44 | CCOc1cc(/C=C2\C(=O)ON=C2c2ccccc2)ccc1OC | 17.4%
45 | Cc1ccc(C(=O)Nc2cccc(C(F)(F)F)c2)cc1NC(=O)c1csc(-c2ccncc2)n1 | -17.1%
46 | Cc1cc(N2CCN(c3ccccc3)CC2)nc(-n2nc(C)cc2C)n1 | -51%
47 | COc1cccc(CC2(CO)CCCN(Cc3ccc(OC)c(C)c3OC)C2)c1 (stereo not drawn) | -80.2%
48 | Cc1ccccc1OCC(O)Cn1c(=N)n(CCN2CCOCC2)c2ccccc21.Cl (stereo not drawn) | -25.3%
